Hits are enriched below; roughly 2.2% of the tested compounds scored in any of these assays.
PfHsp90 set2: growth inhibition of PfHsp90-expressing yeast, primary screen, antimalarial PfHsp90 inhibitor project, S. cerevisiae, BacTiter-Glo luminescence, single point, set 2 | BacTiter-Glo ATP, 48 h; yeast lacking PDR1 and PDR3 efflux regulators | inhibition, % at 9.4 µM | 0.32% of 310,000 active;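 active = every replicate shows inhibition above about 80%, whatever the replicate mean, limit read from the data; inconclusive = mean inhibition reaches the set limit but some replicate falls short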;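 also: 0% = DMSO neutral controls and 100% = 20 µM radicicol positive controls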
Shn3 3UTR inh: reduction of Shn3 3'UTR firefly luciferase signal, primary screen, Schnurri-3 inhibitor project, cell-based, Clone20 osteoblasts, set 2; Clone20 osteoblast Shn3 3'UTR firefly luciferase, 24 h; inhibition, % at 12.5 µM; 0.52% of 360,000 active; AID 588674, 2011;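 active = mean inhibition of at least 75% with every replicate also reaching 75%; inconclusive = mean inhibition at least 75% but some replicate below; inactive = mean inhibition below 75%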;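 also: 0% = median of neutral control wells and 100% = pilot-screen positive control compound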
Calb FLC: C. albicans growth inhibition with fluconazole, primary screen, CaCi-2 strain, Alamar Blue fluorescence. C. albicans CaCi-2 (fluconazole-resistant clinical isolate) + fluconazole, 48 h. growth inhibition, % (no concentration beside the values). 0.57% of 300,000 active. AID 1979, 2009;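 active = growth inhibition above about 58% in most replicates, limit read from the data, passing the limit was not always enough; inconclusive = exactly half the replicates above a set limit; inactive = most replicates below a set limit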;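 also: all wells also contain fluconazole at 8 µg/ml as a sub-toxic cotreatment; 0% = median of DMSO wells and 100% = median of geldanamycin control wells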
Beta apoptosis: inhibitors of cytokine-induced beta cell apoptosis, primary screen, luminescence; protection from apoptosis, % (no concentration beside the values); 0.8% of 300,000 active; AID 435005, 2010; INS-1E cytokine-induced death, ATP luminescence, 48 h; percent of positive-control rescue, neutral wells zero;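 active = Every replicate reaches about 75%, or at least half do and their mean reaches it too, limit read from the data; inconclusive = At least half of replicates reach the limit but their mean does not; inactive = Under half of replicates reach the limit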;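 also: 0% = cytokine-treated negative control wells and 100% = positive control rescue; higher means more ATP so stronger rescue from cytokine killing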
CSC inhib: cancer stem cell viability inhibitors, primary screen, luminescence | cancer stem cell-like cells viability | AID 2717, 2010 | 1.1% of 300,000 active | inhibition, % at 7.5 µM; in the data active = inhibition above about 75%; inconclusive = no clear call, values can overlap the other calls; tested in HMLE shEcad cells
* hit, by the source's call; u = inconclusive; x = not tested or not shown.

SMILES	PfHsp90 set2	Shn3 3UTR inh	Calb FLC	Beta apoptosis	CSC inhib
CCCCCCOc1ccc(OC(=O)c2ccncc2)cc1	5	-1	2	4	95*
CCCCOC(=O)C[N+](C)(C)CCOC1CC2CCC1(C)C2(C)C (configuration not stated)	32	38	u	9	4
Cc1ccc(/C=N/Nc2nncc(-c3ccccc3)n2)o1	-11	-18	-3	-2	x
O=C(O)CCCN1C(=O)/C(=C\C(Cl)=C\c2ccccc2)SC1=S	40	6	63	-20	79*
C=C(CC[C@@H](O)C(C)(C)O)[C@H]1CC[C@]2(C)[C@@H]1CCC1[C@@]3(C)CC[C@H](O)C(C)(C)C3CC[C@]12C (some centres not stated)	19	0	x	-2	u
O=S(=O)(c1c(Cl)cc(Br)cc1Cl)N1CCN(C(=S)NC2CC2)CC1	12	14	x	-9	-11
COc1ccc(-n2nc([N+](=O)[O-])c(=NCCCN3CCCC3=O)n2O)cc1	-3	x	0	3	-4
COCC(C)NC(=S)Nc1ccccc1[N+](=O)[O-] (configuration not stated)	11	-13	29	-14	2
COc1ccc(/C=C/c2nc3cc(-c4ccccc4)ccc3o2)cc1O	-18	5	10	3	102*
CCOC(=O)c1c(-c2ccc(-c3ccccc3)cc2)csc1NC(=O)CCN1CCOCC1	21	10	-14	17	105*
Cc1ccnc(NC(=O)Cn2c(=O)oc3ccccc32)c1	-4	-24	2	-12	-3
C/C(=N/Nc1cc(-c2ccccc2)nc(-c2ccccc2)n1)c1ccc(O)cc1	4	-1	0	7	106*
CCOC(=O)C1=CCN(S(=O)(=O)c2ccccc2F)C1c1ccc(Cl)c(Cl)c1 (configuration not stated)	x	3	x	x	x
CCN(CC)c1ccc(C(=O)OCc2cc(=O)oc3cc(O)ccc23)cc1	-2	23	0	31	84*
O=c1c(Br)c(N2CCCC2)cnn1-c1ccccc1	-4	-61	-17	-2	-1
CC1(C)C2CCC(CN)C1C2 (configuration not stated)	x	8	x	x	x
Cc1cccc(CS(=O)(=O)c2nnc([C@H](Cc3ccccc3)NC(=O)OC(C)(C)C)o2)c1	112*	97*	-16	53	95*
COc1cccc(/C=C/C(=O)c2ccc(NS(=O)(=O)c3ccc(C)cc3)cc2)c1	-11	23	u	4	81*
Nc1ccc(-c2nc(-c3ccccc3)nc3ccccc23)cc1	-2	-9	-4	-3	40
C#CCOCCOCCOCCNc1nc(N2CCN(C(=O)CCCCCCCCCCNC(=O)[C@H](CCCCN)n3cc(C)nn3)CC2)nc(N2CCN(C(=O)CCCCCCCCCCNC(=O)[C@@H]([C@H](C)CC)n3cc(CCCCCN)nn3)CC2)n1	22	77	x	94*	168*
Cc1ncc(CO)c(/C=N/NC(=S)Nc2ccc(Cl)c(Cl)c2)c1O	28	6	110*	42	58
C=C(C)COc1ccc(-c2[nH]ncc2Oc2cccc(OC)c2)c(O)c1	110*	41	-6	1	-9
COc1ccc(C(=O)NC(=S)NNC(=O)c2ccccc2C)cc1	-1	15	101*	10	14
Cc1cc(N(C)N)nc(NC(=O)NS(=O)(=O)c2ccccc2Cl)n1	-3	-8	-2	-4	-19
Cc1cccnc1CN1CCN(C(=O)c2cc(COc3ccc4ncccc4c3)on2)CC1	-3	88*	-13	100*	12
SMILES	PfHsp90 set2	Shn3 3UTR inh	Calb FLC	Beta apoptosis	CSC inhib
COc1ccc(NC(=O)NNC(=O)c2cc3ccccc3cc2O)cc1	-33	-99	86*	2	7
CCCCn1c(N)c(N(CCOC)C(=O)COC(=O)/C=C/c2ccc(Br)cc2)c(=O)[nH]c1=O	8	-3	-8	x	1
Cc1ccc(C(=O)C[n+]2cc(-c3ccc(C)cc3)n3c2CCCCC3)cc1	13	74	88*	125*	10
Cc1cc2nc(C)n(CCCNC(=O)Nc3cccc4ccccc34)c2cc1C	x	87*	28	39	-5
COC(=O)CCCC(=O)N1CCC(CCC(=O)NCc2ccc(F)cc2)CC1	-4	4	0	-3	-6
O=[N+]([O-])c1ccc(CN2CCN(c3ccccc3)CC2)o1	8	1	-15	-8	-12

Compound activity (PubChem BioAssay)
